This note sets out measurements from PubChem BioAssay AID620 (Sanford-Burnham Center for Chemical Genomics, 2007).

In all, about 87,000 compounds went through this assay and about 360 (0.41%) were called active. No stated cut-off is given here; in the data, active means cytotoxicity above about 50%; inactive means the rest. For the sample, actives were picked, then their nearest neighbours and some compounds at random.

The nature of this assay: cytotoxicity in HT1080 fibrosarcoma cells, cell-based, fluorescence readout (AID 620).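 Further: cells exposed to compound overnight then 4 h with Alamar Blue; 0% = vehicle DMSO and 100% = killing control.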 The note with it: HT1080 viability, at 10 µM, hits give high values.
For `CS(=O)(=O)c1nc(-c2ccccc2)cc(C(F)(F)F)n1`, the cytotoxicity is 59.4% (active).
Consider `CN1CCN(C2=C(Cl)C(=O)C(c3cnc(N4CCCCC4)s3)=C(Cl)C2=O)CC1`, for which the cytotoxicity is 37.1% (inactive).
The value for `Cc1ccc(C(=O)N2c3ccccc3N(Cc3ccccc3)C(=O)C2(C)C)cc1` was -12.6% (inactive).
The figure for `Cc1oc(C(=O)O)cc1COc1ccc2c(C)cc(=O)oc2c1` is -7.7% (inactive); for `COc1cc(-c2nnc3n2N=C(c2ccccc2)CS3)cc(OC)c1OC` it is 66.9% (active); for `CCSC1=C(C#N)C(c2ccc(C)s2)CC(=O)N1` (stereo not given) it is 0.8% (inactive).
Turning to `Cn1ncc(N=Cc2ccc([N+](=O)[O-])cc2)c1C(=O)N1CCOCC1`, the cytotoxicity was -3.9% (inactive).
Turning to `FC(F)(F)c1cc(-c2ccco2)nc(-n2nnc3ccccc32)n1`, the cytotoxicity is -10.9% (inactive).
Turning to `CCOC(=O)c1cc(-c2ccc(C)o2)nn1CCC#N`, the cytotoxicity is 0.3% (inactive).
For `COc1ccc(-n2nnc3c(=O)n(C/C=C/c4ccccc4)cnc32)cc1`, the cytotoxicity is -3.8% (inactive).
Regarding `Cc1ccsc1C1NC(=O)c2ccccc2N1` (stereo not given), the cytotoxicity was 7.3% (inactive).
The figure for `COC(=O)C(NC(=O)c1ccco1)(Nc1nc(C2CC2)cs1)C(F)(F)F` (stereo not given) is 1.9% (inactive).
The figure for `O=C(OCn1ncc(Br)c(Br)c1=O)c1ccc(F)cc1` is 95.8% (active).
On to `CC(C)COc1ccc(CNC(=S)N/N=C/c2ccc([N+](=O)[O-])cc2)cc1`, for which the cytotoxicity is -12.7% (inactive).
As to `COc1ccc(C(=O)/C=C(\N)C(F)(F)F)c(O)c1`, the cytotoxicity is -3.6% (inactive).
For `Cc1cccc(-c2nnc3n2N=C(c2ccccc2)CS3)c1`, the cytotoxicity was 5.5% (inactive).
The value for `O=C1CC(c2ccc3c(c2)OCO3)c2cc3c(cc2N1)OCCO3` (stereo not given) was 8.1% (inactive); that for `O=C(Nc1ccc2nc(-c3cccs3)[nH]c2c1)c1cccs1` was 17% (inactive); that for `Nc1ccc(C(=O)n2c3ccccc3c3ccccc32)cc1` was 52.6% (active).
For the molecule `CCOC(=O)CCP(=O)(O)C(C)(O)c1ccccc1` (stereo not given), the cytotoxicity was -7.3% (inactive).
The value for `COc1cccc2sc(Nc3nnc(-c4ccccc4Cl)o3)nc12` was -3.2% (inactive); that for `CS(=O)(=O)N1CCN(c2ccccc2NC(=O)c2ccc(-c3ccc(Cl)cc3Cl)o2)CC1` was 6% (inactive).
The figure for `COc1cccc(Oc2cn[nH]c2-c2ccc(O)cc2O)c1` is 55.2% (active).
The figure for `COC(=O)c1sc(NC(=O)c2oc3ccccc3c2C)nc1C` is -14.4% (inactive).
Take `O=C(NCCCN1CCCC1=O)c1cccs1`: the cytotoxicity was 1.9% (inactive).
